Shown are actives, neighbours in structure and some others; about 1.4% of the full set was active somewhere.
FadD28 FP inh – inhibitors of FadD28 bisubstrate probe binding, primary screen, biochemical, fluorescence polarization, single point; AID 588549, 2011; Mycobacterium tuberculosis FadD28 fatty-acid-AMP ligase; hit rate 0.22% among 360,000; inhibition, % at 12.5 µM; in the data active means inhibition above about 8.5%, passing the limit was not always enough; inconclusive means no clear call, values can overlap the other calls
Vc quorum ag – inducers of Vibrio cholerae quorum light production without autoinducers, primary screen, BH1578 luxS cqsA deficient, single point; V. cholerae BH1578 lux reporter, luminescence, 6 h; activation, % at 18.7 µM; hit rate 0.16% among 350,000; AID 588436, 2011; in the data active means activation mostly above about 9.7%, no sharp cut-off; inconclusive means no clear call, values can overlap the other calls; inactive means mostly below about 3.7%
PrP 5UTR inh – inhibition of PrP 5' UTR reporter expression; hit rate 0.35% among 340,000; inhibition, % (no concentration beside the values); AID 488862, 2010; cell-based PrP 5' UTR mRNA reporter, plate reader; in the data active means inhibition above about 52%; further: 0 = median of the neutral control wells
SSB-PriA inh – inhibitors of Klebsiella pneumoniae PriA binding to SSB C-terminal tail, primary screen, biochemical, AlphaScreen; AlphaScreen SSBct-PriA binding, biotinylated peptide; inhibition, % at 33 µM; hit rate 0.6% among 430,000; PriA–SSB C-terminal tail interaction (Klebsiella pneumoniae); in the data active means inhibition mostly above about 37%, no sharp cut-off; inactive means mostly below about 20%;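 further: plate controls were negative control peptide for no effect and reference peptide for full effect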
PrPC surface inh – inhibitors of human cell surface prion protein PrPC, primary screen, cell-based, TR-FRET; TR-FRET read-out; inhibition, % at 13.8 µM; hit rate 0.43% among 370,000; in the data active means inhibition above about 24%; further: 0% = median of the test wells and 100% = reference compound wells
PrPC confirm – confirmation of inhibitors of cell surface human prion protein, confirmation, cell-based, TR-FRET; hit rate 65% among 1,500; cell surface PrPC level; shares compounds with PrPC surface inh; inhibition, % at 13.8 µM; in the data active means inhibition above about 25%
LD9 tox – cytotoxicity in LD9 cells, cytotoxicity control for cell surface PrPc inhibitor project, cell-based, luminescence, high throughput; shares compounds with PrPC surface inh; luminescence viability; inhibition, % at 13.8 µM; hit rate 29% among 1,500; in the data active means inhibition above about 9.5%
An asterisk follows results filed as active; i = inactive; ? = inconclusive; · = no result given.

SMILES	FadD28 FP inh	Vc quorum ag	PrP 5UTR inh	SSB-PriA inh	PrPC surface inh	PrPC confirm	LD9 tox
CC1(C)N=C(C=NO)CN1O	·	·	·	-9.1	·	·	·
CCCN(C(=O)C(=O)Nc1ccc2nc3n(c(=O)c2c1)CCCCC3)c1ccc(OCC)cc1	-2.2	-0.1	-21.2	4.1	30.8*	11.6	-1.7
NC(=O)COC(=O)CC(c1ccccc1)c1ccccc1	-1.9	-0.9	-7.0	-2.5	1.1	·	·
Cc1ccc(C)c(C(=O)CN2C(=O)NC3(CCc4ccccc43)C2=O)c1 (stereo unspecified)	-8.4	1.2	-28.2	-3.0	10.2	·	·
O=C(Nc1ccc(F)cc1)c1nc(S(=O)(=O)Cc2ccccc2)ncc1Cl	-0.3	i	-6.7	4.1	66.1*	63.6*	94.0*
O=C(CSc1nnc(NC(=O)c2ccccc2F)s1)NCc1ccc(F)cc1	-3.8	-0.4	-32.8	-16.0	34.9*	8.5	-7.8
COc1ccc(-c2cc(C(=O)N/N=C\c3c(F)cccc3Cl)[nH]n2)cc1	·	·	·	6.0	·	·	·
O=C(Cc1cccs1)NC[C@H](O)Cn1ccccc1=O	·	·	·	-10.0	·	·	·
COc1ccc(/C=N/NC(=O)c2[nH]c3ccc(Br)cc3c2-c2ccccc2)c(C(=O)O)c1OC	-9.3	-0.6	-23.5	i	7.5	·	·
O=S(=O)(NCCn1ccnc1-c1ccccn1)c1cccs1	·	·	·	11.0	·	·	·
CC(=O)c1sc(NC(=O)c2c(F)cccc2F)nc1-c1ccccc1	-3.5	-0.5	-34.5	-20.5	25.2*	21.4	-7.5
Cc1ccc(NC(=O)c2nc(S(=O)(=O)Cc3ccccc3)ncc2Cl)cc1	-0.3	-0.2	-5.2	1.8	83.8*	56.5*	92.5*
CCN(CC)C(=O)CSc1nc(N)c(C#N)c(-c2cccs2)c1C#N	0.1	1.4	-0.8	-16.7	62.7*	-0.3	-3.4
CC(=NNC(=O)C1(C)CC1(Br)Br)c1cccc(NC(=O)c2ccc(C)o2)c1 (stereo unspecified)	·	·	·	14.1	·	·	·
NC(Cc1ccc(F)cc1)c1csc(Nc2ncccn2)n1 (stereo unspecified)	-1.8	0.7	·	·	59.4*	55.5*	22.8*
CCc1nc(SCC(=O)N2c3ccccc3Sc3ccccc32)c2ccccc2n1	-4.7	-0.4	-24.0	-10.8	46.1*	89.2*	-7.7
O=c1cc(-c2ccc(F)cc2)nc(SCc2nc(-c3cccc(Br)c3)no2)[nH]1	·	·	·	-1.0	·	·	·
Cc1cccc(OC(=O)c2cccnc2)c1	-3.3	-0.3	-16.2	-38.9	·	·	·
NC(N)=NS(=O)(=O)c1ccc(NC(=S)NC(=O)c2ccc3c(c2)OCO3)cc1	-0.6	i	-35.8	-1.8	47.1*	55.5*	-8.5
CC(=NNc1ccc(C(F)(F)F)cc1[N+](=O)[O-])C1CC1	·	·	·	17.0	·	·	·
CCOc1cc(S(=O)(=O)n2cc(-c3ccc(F)cc3)c(N)n2)cc(OCC)c1OCC	-2.9	0.0	-10.6	0.5	29.4*	18.6	4.0
CC(C)Cc1cc(C(=O)Nc2ccc3c(c2)OCO3)no1	-3.0	i	-113.9	-8.2	31.1*	29.2*	-1.6
O=C(NN=C1CCCCc2ccccc21)c1ccccn1	·	·	·	2.7	·	·	·
COc1ccc(C)cc1Nc1n[n+](-c2ccccc2)c(-c2ccc(OC)c(OC)c2OC)s1	-3.0	-0.3	-22.7	5.4	2.3	·	·
O=C(c1ccccc1)c1c[nH]c(C(=O)NNc2ccccc2)c1	0.0	-0.4	-34.3	-7.6	26.9*	23.5	6.5
Cn1c(O)c(C=NN2CCCCC2)c(=O)[nH]c1=O	·	·	·	-9.7	·	·	·
CC(=NNS(=O)(=O)c1ccccc1)c1cc(Cl)cc(Cl)c1O	·	·	·	-11.2	·	·	·

Screens from PubChem.
